{"source": "the supplement of paper PMC11732987", "about": "“Enantioselective OTUD7B fragment discovery through chemoproteomics screening and high-throughput optimisation” (Communications Chemistry, 2025)", "assay_in_all_cases": "log2 ratio of Biotin-Ahx-Ub-VS probe labelling (fragment/DMSO); higher = less target engagement (more negative = stronger competition), active = hit call of the paper (q ≤ 0.05, log2 ratio ≤ -1)", "settings_in_all_cases": "compound concentration: 200 uM; treatment time: 3 h", "key": {"USP19": {"biological_target": "T1, USP19 (UniProt O94966)", "T1 sequence (whole entry)": "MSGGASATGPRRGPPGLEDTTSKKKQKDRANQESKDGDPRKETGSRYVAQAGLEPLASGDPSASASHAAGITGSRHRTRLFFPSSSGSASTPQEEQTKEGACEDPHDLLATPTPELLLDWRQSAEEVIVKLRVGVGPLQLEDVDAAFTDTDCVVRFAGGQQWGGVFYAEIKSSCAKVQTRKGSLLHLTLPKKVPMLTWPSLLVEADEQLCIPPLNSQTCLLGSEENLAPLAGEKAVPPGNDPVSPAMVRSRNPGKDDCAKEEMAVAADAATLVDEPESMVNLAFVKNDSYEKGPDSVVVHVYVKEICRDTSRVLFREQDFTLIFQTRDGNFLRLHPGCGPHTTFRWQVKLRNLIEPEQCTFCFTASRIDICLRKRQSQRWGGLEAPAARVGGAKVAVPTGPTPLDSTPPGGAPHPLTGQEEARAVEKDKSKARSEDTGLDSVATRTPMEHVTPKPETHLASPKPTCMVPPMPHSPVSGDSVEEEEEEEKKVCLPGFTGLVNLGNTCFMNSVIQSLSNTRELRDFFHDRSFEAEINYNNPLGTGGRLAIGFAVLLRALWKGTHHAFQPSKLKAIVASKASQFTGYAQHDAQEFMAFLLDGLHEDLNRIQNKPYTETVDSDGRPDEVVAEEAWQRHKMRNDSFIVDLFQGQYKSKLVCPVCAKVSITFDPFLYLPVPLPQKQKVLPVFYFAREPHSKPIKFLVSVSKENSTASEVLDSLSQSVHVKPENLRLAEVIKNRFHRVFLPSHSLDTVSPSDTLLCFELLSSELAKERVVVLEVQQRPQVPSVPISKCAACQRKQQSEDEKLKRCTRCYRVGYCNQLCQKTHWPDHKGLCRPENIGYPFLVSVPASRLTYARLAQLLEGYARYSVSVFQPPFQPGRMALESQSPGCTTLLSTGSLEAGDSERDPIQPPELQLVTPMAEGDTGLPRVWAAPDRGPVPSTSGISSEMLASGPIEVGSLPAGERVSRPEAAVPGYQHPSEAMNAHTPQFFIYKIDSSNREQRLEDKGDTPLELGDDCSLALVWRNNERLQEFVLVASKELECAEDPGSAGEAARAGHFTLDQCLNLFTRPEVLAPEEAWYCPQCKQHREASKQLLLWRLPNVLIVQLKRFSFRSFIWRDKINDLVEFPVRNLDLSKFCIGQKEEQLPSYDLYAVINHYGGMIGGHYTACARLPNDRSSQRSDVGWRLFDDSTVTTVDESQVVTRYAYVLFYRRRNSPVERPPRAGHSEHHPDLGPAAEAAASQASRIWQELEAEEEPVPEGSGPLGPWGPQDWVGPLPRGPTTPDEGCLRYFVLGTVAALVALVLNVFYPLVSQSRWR", "method_in_brief": "(§1)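 Labelled DUBs from HEK293T lysate were NeutrAvidin-enriched, digested with LysC and trypsin, and run by diaPASEF LC-MS/MS. Before that, each 495 µg sample in Tris/CHAPS/IGEPAL buffer with protease inhibitors was treated in triplicate with fragment at 200 µM or vehicle for 3 h, then with Biotin-Ahx-Ub-VS at 0.5 µM final for 1 h. Values are average log2 ratios of fragment over vehicle by unpaired t-test, based on global-median-normalised Spectronaut label-free quantities from proteins with ≥2 unique peptides.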"}, "USP22": {"biological_target": "T2, USP22 (UniProt Q9UPT9)", "T2 sequence (whole entry)": "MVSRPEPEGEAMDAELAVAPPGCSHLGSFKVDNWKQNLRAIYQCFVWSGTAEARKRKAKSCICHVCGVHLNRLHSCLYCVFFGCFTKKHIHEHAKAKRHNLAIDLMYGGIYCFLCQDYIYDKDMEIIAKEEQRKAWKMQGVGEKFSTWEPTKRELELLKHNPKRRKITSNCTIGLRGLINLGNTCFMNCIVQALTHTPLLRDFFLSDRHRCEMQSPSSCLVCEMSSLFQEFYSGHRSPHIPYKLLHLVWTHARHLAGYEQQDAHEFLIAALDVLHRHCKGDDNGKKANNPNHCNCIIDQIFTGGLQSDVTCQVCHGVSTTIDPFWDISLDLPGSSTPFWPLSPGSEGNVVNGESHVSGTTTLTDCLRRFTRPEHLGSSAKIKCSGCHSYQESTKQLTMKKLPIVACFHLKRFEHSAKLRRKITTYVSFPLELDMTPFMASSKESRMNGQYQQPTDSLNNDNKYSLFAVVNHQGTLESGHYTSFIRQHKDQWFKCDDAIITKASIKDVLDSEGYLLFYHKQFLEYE", "method_in_brief": "as §1"}, "USP24": {"biological_target": "USP24 (UniProt Q9UPU5)", "sequence (Q9UPU5 whole entry)": "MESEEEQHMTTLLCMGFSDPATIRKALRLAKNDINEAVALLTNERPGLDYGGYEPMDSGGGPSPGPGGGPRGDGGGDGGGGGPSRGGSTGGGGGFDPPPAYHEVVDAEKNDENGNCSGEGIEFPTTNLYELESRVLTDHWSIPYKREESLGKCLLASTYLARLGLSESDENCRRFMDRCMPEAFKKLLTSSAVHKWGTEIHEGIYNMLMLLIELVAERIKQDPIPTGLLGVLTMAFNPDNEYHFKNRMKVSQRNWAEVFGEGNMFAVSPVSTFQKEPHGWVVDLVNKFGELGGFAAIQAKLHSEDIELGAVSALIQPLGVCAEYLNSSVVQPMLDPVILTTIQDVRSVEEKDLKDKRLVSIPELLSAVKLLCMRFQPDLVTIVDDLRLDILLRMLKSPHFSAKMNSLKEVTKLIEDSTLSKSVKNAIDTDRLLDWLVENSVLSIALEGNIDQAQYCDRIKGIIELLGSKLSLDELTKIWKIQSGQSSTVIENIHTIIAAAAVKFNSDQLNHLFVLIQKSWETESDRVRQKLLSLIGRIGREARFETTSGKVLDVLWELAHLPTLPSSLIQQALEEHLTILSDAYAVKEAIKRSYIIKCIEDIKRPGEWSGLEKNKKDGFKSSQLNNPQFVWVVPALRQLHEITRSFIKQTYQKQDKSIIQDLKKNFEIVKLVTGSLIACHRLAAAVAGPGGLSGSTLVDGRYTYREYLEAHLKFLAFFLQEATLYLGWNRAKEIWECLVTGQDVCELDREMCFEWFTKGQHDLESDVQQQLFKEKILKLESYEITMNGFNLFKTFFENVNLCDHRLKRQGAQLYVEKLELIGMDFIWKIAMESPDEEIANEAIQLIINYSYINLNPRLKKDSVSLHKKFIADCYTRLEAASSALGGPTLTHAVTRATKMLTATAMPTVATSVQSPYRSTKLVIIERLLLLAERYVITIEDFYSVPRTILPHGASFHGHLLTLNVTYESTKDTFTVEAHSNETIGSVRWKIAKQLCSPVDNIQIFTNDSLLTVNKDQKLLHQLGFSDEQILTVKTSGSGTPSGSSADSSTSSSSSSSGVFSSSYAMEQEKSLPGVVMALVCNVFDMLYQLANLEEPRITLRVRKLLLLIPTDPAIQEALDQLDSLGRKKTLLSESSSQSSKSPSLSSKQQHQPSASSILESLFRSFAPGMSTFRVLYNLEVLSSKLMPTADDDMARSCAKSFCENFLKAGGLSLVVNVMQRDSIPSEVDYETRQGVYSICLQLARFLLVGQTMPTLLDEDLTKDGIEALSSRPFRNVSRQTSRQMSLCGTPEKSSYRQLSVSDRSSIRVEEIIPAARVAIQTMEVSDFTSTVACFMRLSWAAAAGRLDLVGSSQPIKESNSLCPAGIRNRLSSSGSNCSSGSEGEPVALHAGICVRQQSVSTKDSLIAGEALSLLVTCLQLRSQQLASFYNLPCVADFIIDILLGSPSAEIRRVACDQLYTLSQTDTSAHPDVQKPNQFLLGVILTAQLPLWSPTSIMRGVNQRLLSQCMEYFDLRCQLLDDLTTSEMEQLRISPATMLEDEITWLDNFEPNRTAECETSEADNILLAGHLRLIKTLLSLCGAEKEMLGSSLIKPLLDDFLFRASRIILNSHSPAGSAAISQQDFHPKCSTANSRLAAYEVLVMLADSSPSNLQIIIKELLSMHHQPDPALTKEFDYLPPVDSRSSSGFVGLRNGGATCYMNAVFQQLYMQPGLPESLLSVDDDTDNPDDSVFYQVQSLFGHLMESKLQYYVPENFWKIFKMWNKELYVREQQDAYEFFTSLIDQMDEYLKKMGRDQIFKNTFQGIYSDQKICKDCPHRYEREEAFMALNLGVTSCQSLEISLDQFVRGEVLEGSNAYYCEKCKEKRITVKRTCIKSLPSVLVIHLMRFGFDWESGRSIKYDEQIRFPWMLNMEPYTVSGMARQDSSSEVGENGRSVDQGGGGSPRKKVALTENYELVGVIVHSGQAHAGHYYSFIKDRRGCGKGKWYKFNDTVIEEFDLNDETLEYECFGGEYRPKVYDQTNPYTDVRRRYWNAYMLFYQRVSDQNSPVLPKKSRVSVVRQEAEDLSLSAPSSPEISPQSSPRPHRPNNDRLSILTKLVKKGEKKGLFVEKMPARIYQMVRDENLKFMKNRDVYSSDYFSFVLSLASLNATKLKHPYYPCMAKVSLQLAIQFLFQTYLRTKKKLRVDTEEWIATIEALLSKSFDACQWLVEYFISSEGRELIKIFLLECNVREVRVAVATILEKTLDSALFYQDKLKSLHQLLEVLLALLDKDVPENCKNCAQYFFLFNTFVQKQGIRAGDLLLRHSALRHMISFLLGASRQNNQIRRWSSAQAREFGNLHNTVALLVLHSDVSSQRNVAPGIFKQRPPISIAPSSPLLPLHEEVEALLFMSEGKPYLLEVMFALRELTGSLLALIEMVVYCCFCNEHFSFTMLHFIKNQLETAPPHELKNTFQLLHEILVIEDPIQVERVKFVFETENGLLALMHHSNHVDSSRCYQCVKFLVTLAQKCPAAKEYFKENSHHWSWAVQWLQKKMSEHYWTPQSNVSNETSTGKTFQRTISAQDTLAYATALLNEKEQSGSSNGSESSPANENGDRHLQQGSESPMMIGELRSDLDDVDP", "method_in_brief": "as §1"}, "USP25": {"biological_target": "T3, USP25 (UniProt Q9UHP3)", "T3 sequence (whole entry)": "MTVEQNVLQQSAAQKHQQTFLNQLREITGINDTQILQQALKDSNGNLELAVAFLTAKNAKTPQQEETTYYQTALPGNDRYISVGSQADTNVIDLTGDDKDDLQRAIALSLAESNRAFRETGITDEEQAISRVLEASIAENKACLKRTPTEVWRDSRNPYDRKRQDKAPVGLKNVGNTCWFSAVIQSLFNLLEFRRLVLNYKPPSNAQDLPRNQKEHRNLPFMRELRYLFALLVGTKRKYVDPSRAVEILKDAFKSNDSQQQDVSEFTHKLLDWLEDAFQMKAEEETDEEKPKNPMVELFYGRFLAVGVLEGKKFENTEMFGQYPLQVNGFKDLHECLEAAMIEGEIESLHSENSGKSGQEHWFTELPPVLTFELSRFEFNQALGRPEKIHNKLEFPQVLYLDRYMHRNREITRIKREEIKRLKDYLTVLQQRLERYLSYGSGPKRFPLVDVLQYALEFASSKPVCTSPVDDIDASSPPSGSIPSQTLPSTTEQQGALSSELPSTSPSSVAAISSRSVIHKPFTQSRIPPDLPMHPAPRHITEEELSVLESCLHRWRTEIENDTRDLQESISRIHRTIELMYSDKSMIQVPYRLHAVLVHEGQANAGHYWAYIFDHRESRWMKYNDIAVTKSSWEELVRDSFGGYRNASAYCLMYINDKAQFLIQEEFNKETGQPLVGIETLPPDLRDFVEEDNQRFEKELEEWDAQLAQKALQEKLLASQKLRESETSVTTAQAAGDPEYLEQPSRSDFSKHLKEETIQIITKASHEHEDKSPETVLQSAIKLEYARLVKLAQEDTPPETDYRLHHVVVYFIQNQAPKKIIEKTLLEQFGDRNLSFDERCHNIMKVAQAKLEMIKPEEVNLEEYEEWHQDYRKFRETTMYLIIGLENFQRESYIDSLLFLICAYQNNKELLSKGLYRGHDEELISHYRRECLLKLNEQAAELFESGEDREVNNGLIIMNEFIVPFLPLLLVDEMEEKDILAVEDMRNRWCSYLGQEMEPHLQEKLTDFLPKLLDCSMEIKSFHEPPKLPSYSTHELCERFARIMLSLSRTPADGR", "method_in_brief": "as §1"}, "USP28": {"biological_target": "T4, USP28 (UniProt Q96RU2)", "T4 sequence (whole entry)": "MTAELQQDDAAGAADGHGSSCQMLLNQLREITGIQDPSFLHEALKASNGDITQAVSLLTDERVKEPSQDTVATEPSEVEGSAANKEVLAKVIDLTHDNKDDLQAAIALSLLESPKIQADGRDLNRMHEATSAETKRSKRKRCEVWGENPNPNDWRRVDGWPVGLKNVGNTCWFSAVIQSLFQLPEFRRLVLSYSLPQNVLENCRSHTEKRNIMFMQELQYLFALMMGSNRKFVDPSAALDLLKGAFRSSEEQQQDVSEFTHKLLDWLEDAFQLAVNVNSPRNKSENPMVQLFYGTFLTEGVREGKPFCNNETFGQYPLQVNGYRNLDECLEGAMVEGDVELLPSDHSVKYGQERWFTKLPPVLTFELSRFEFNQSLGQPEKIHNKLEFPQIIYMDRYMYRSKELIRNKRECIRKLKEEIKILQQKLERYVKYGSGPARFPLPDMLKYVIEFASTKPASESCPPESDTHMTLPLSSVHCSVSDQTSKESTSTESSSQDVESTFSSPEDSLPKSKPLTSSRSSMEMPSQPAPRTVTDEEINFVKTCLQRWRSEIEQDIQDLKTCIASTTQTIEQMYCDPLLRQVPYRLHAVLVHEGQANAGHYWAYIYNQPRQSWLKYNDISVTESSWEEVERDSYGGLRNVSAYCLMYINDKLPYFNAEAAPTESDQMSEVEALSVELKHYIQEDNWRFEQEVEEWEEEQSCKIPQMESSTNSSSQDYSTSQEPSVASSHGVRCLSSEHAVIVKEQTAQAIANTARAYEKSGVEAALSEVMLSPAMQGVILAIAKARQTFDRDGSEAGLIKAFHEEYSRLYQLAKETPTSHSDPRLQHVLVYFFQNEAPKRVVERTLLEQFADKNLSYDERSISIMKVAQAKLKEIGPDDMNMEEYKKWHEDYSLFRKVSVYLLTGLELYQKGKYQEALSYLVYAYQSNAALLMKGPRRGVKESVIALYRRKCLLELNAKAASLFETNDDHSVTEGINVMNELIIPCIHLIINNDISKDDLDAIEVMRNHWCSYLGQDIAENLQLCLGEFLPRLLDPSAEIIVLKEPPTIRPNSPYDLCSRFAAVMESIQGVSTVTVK", "method_in_brief": "as §1"}}, "note": "Values without a mark were called inactive.", "data": [{"smiles": "O=C(CCl)Nc1cc(Cl)ccc1-n1cncn1", "values": [{"measurement": "log2 ratio of Biotin-Ahx-Ub-VS probe labelling", "setting": "USP19", "result": -0.987}, {"measurement": "log2 ratio of Biotin-Ahx-Ub-VS probe labelling", "setting": "USP22", "result": -0.15}, {"measurement": "log2 ratio of Biotin-Ahx-Ub-VS probe labelling", "setting": "USP24", "result": "-1.34 (active)"}, {"measurement": "log2 ratio of Biotin-Ahx-Ub-VS probe labelling", "setting": "USP25", "result": "-1.65 (active)"}, {"measurement": "log2 ratio of Biotin-Ahx-Ub-VS probe labelling", "setting": "USP28", "result": "-2.34 (active)"}]}]}
